Results taken from PubChem BioAssay AID720597 (Broad Institute, 2013).
Potency and affinity values are given separately. Activity calls are given as the source filed them.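 Rule for the calls: active = fitted half-maximal dose no more than twice the top valid tested dose, for compounds that lower signal; inconclusive = fit invalid, or curve flat with activity between -70 and -30; inactive = potency past limit, curve flat within ±30, or signal increasing.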

biological target: NAD-dependent protein deacylase sirtuin-5, mitochondrial (Homo sapiens) (UniProt Q9NXA8); assay: SIRT5 deacylase inhibitors, dose response, biochemical, fluorescence imaging, cherry-pick, set 6 (AID 720597); settings: Purified SirT5, succinyl-peptide-AMC/trypsin fluorescence; series mostly up to 15 µM;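 note: lower AMC signal can also come from blocking the trypsin step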
Sequence (Q9NXA8 whole entry, looked up): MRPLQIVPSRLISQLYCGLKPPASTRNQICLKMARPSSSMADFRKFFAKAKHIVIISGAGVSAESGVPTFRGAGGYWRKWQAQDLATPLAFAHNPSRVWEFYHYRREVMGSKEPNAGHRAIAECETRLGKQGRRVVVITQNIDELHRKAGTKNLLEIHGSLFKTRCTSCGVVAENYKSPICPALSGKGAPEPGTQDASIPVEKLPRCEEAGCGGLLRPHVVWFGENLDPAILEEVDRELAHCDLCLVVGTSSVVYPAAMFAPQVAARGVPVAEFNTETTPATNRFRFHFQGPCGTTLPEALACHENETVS

outcome, inactive:
COc1ccc(S(=O)(=O)Nc2ccc3c(c2)C(=O)N([C@@H](C)CO)C[C@H](C)[C@@H](CN(C)Cc2ccc(C(F)(F)F)cc2)OCCCC[C@H](C)O3)cc1
CC(=O)N(Cc1cccc(F)c1)C[C@H]1[C@@H](c2ccccc2)[C@@H](CO)N1C(C)=O
C[C@H]1CN([C@@H](C)CO)S(=O)(=O)c2ccc(-c3cccc(F)c3)cc2O[C@@H]1CN(C)C(=O)Nc1cc(F)ccc1F
C[C@H](CO)N1C[C@H](C)[C@H](CN(C)C(=O)NC2CCCCC2)Oc2ccc(NC(=O)Nc3ccccc3)cc2C1=O
C[C@H]1CN([C@@H](C)CO)C(=O)c2c(c3ccccc3n2C)-c2ccccc2CO[C@H]1CN(C)S(=O)(=O)c1ccc(F)cc1
CCC(=O)N(C)C[C@@H]1Oc2ncc(-c3ccc(F)cc3)cc2C(=O)N([C@@H](C)CO)C[C@@H]1C
CN(C)CC#Cc1ccc([C@@H]2[C@@H](CO)N3C(=O)CN(C(=O)c4cccc(F)c4)C[C@@H]23)cc1
CCS(=O)(=O)N1CC2(C1)CN(S(=O)(=O)c1cn(C)cn1)[C@@H](CO)c1[nH]c3cc(OC)ccc3c12
C[C@@H]1CN([C@H](C)CO)C(=O)Cc2cc(NS(=O)(=O)c3ccc(Cl)cc3)ccc2O[C@H]1CN(C)Cc1ccc(Oc2ccccc2)cc1
C[C@H](CO)N1C[C@H](C)[C@H](CN(C)Cc2ccc(Cl)c(Cl)c2)Oc2ccc(NC(=O)CCCCCC(=O)Nc3ccccc3N)cc2C1=O
COc1ccc(S(=O)(=O)N(C)C[C@H]2OCCCC[C@@H](C)Oc3ccc(NS(=O)(=O)c4ccc(Cl)cc4)cc3C(=O)N([C@H](C)CO)C[C@H]2C)cc1
C[C@H]1CN([C@@H](C)CO)S(=O)(=O)c2ccc(/C=C/c3ccccc3)cc2O[C@H]1CN(C)Cc1ccccc1
C[C@@H]1CN([C@H](C)CO)C(=O)c2c(c3ccccc3n2C)-c2ccccc2CO[C@@H]1CN(C)S(=O)(=O)c1ccc(Cl)cc1
C/C=C/c1ccc2c(c1)O[C@H](CN(C)Cc1cccc(F)c1)[C@H](C)CN([C@H](C)CO)S2(=O)=O
COc1ccc(NC(=O)N(C)C[C@H]2Oc3ccc(NS(=O)(=O)c4ccc(OC)cc4)cc3CC(=O)N([C@H](C)CO)C[C@H]2C)cc1
CCCC#Cc1ccc2c(c1)O[C@@H](CN(C)C(=O)c1ccccc1F)[C@@H](C)CN([C@H](C)CO)S2(=O)=O
C[C@H](O)C#Cc1ccc2c(c1)O[C@H](CN(C)Cc1ccc(-c3ccccc3)cc1)[C@H](C)CN([C@@H](C)CO)S2(=O)=O
COc1ccc(S(=O)(=O)Nc2ccc3c(c2)C(=O)N([C@H](C)CO)C[C@@H](C)[C@H](CN(C)Cc2ccc(Oc4ccccc4)cc2)O3)cc1
C[C@H](CO)N1C[C@H](C)[C@H](CN(C)Cc2cccc(C(F)(F)F)c2)OCc2ccccc2-c2ccccc2C1=O
C[C@@H]1CN([C@H](C)CO)C(=O)c2cc(NS(=O)(=O)c3ccc(Cl)cc3)ccc2O[C@H]1CN(C)Cc1ccc2c(c1)OCO2
COc1ccc(S(=O)(=O)Nc2ccc3c(c2)C(=O)N([C@H](C)CO)C[C@@H](C)[C@@H](CN(C)Cc2ccc(Cl)c(Cl)c2)O3)cc1
O=C(C1CCOCC1)N1CC2(C1)[C@@H](c1ccccc1)[C@@H](CO)N2CCC(F)(F)F
COc1cccc(S(=O)(=O)N(C)C[C@H]2Oc3cc(C4=CCCC4)ccc3S(=O)(=O)N([C@@H](C)CO)C[C@@H]2C)c1
C[C@H](CO)N1C[C@H](C)[C@@H](CN(C)Cc2ccc(Oc3ccccc3)cc2)Oc2ccc(NC(=O)Cc3ccccc3)cc2C1=O
C[C@@H]1CN([C@H](C)CO)S(=O)(=O)c2ccc(C#CC(C)(C)O)cc2O[C@@H]1CN(C)Cc1ccc(-c2ccccc2)cc1
O=C(CCN1CCCCC1)N[C@H]1CC[C@H](CC(=O)N2CCC(Cc3ccccc3)CC2)O[C@H]1CO
COc1cccc(CNC(=O)C[C@H]2CC[C@@H]3[C@@H](COc4ccc(NC(=O)c5cccs5)cc4C(=O)N3C)O2)c1
COc1cccc(S(=O)(=O)N(C)C[C@@H]2Oc3ncc(-c4cccc(C(F)(F)F)c4)cc3C(=O)N([C@H](C)CO)C[C@@H]2C)c1
C[C@H]1CN([C@@H](C)CO)S(=O)(=O)c2ccc(/C=C/c3ccccc3)cc2O[C@@H]1CN(C)C(=O)NC1CCCCC1
CO[C@@H]1CN(C)C(=O)c2ccc(NS(C)(=O)=O)cc2OC[C@@H](C)N(Cc2nccs2)C[C@H]1C
COc1ccc(NC(=O)N(C)C[C@@H]2Oc3cc(C#CCC(C)C)ccc3S(=O)(=O)N([C@@H](C)CO)C[C@H]2C)cc1
C[C@@H]1CN([C@@H](C)CO)C(=O)c2cc(-c3cccnc3)cnc2O[C@H]1CN(C)C(=O)Nc1ccc2c(c1)OCO2
C[C@@H]1CN([C@@H](C)CO)C(=O)c2cc(C#CCN(C)C)cnc2O[C@H]1CN(C)Cc1ccncc1
Cc1cccc(S(=O)(=O)N(C)C[C@@H]2OCc3ccccc3-c3c(n(C)c4ccccc34)C(=O)N([C@H](C)CO)C[C@@H]2C)c1
CN(C)C(=O)c1cccc(-c2ccc([C@@H]3[C@H](CO)N4C(=O)CN(C(=O)C5CC5)C[C@@H]34)cc2)c1
COc1ccccc1NC(=O)N1CC(=O)N2[C@H](CO)[C@@H](c3ccc(C#CC4CC4)cc3)[C@H]2C1
O=C(CSc1nnc(-c2ccco2)n1-c1ccccc1)Nc1ccc(F)cc1
COc1ccc(S(=O)(=O)Nc2ccc3c(c2)C(=O)N([C@H](C)CO)C[C@H](C)[C@@H](CN(C)Cc2ccc(C(F)(F)F)cc2)OCCCC[C@H](C)O3)cc1
CS(=O)(=O)N(CC(=O)NC1CCCC1)c1cccc(F)c1
O=C(NCC[C@@H]1CC[C@@H](NC(=O)C2CC2)[C@H](CO)O1)c1cc(Cl)cc(Cl)c1
